From PubChem BioAssay
pAkt inh = Akt phosphorylation inhibition. Neuro2A IGF-stimulated pAkt S473 HTRF, 20 min; active compounds read low. activity change, % for hits at 50 µM. 360,000 tested, 0.32% active. AID 651550; in the data active = activity change below about -80%; inconclusive = mostly about -51% to -80%
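Neuro2A cells in DMEM with 0.5% FBS, overnight at 37 deg C, given compound at single 50 µM final, then IGF (6 nM final) for 20 min at 37 deg C. Lysed; phospho-Akt Ser473 by HTRF after 24 h, 665/615 ratio.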
A-T KAP1 phos = candidate therapy for ataxia-telangiectasia; F2112 A-T fibroblasts, KAP-1 phosphorylation AlphaLISA; neocarzinostatin DNA damage 30 min before lysis; Potency, µM (series often up to 57.5 µM), usual class: activators; 320,000 tested, 0.19% active; AID 485349; also: nearly all actives have a fitted effect of over 45% in size
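ATM-like activity read as KAP-1 phosphorylation via AlphaLISA donor/acceptor antibody pairs after lysis and 6 hr at 25C. Cells were ATM-null patient fibroblasts (F2112, hTERT), dosed 60 min, then exposed to the DSB inducer NCS for 30 min.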
Pin1 inhibitor = human Pin1 inhibition | 390,000 tested, 0.009% active | Pin1 FP peptide displacement, HiFluor488, 10 min | Potency, µM (titrated, usually from 115 µM), actives largely listed as inhibitors | Q13526; active = well fitted inhibition curve with a large enough effect in the polarisation, with a control signal flat, not every such curve was filed as active; inconclusive = small, poorly fitted or top-dose-only effect, or effect the other way, or a change in a side signal; inactive = no such curve, though single readings can be large or run the other way; the % refers to the polarisation
N370S GC = inhibits or activates N370S mutant glucocerebrosidase; P04062; N370S GC spleen homogenate, 4MU-glucoside fluorescence; Potency, µM (highest dose often 59.4 µM), hits mostly inhibitors; 330,000 tested, 0.092% active; AID 2101
rTrxR1 inhibitor = blocks rat thioredoxin reductase 1; Potency, µM (highest dose often 114 µM), usual class: inhibitors; 390,000 tested, 1% active; O89049; recombinant rTrxR1, NADPH fluorescence consumption, selenite substrate; also: nearly all actives have a fitted effect of over 65% in size
Target sequence (O89049 whole entry, looked up): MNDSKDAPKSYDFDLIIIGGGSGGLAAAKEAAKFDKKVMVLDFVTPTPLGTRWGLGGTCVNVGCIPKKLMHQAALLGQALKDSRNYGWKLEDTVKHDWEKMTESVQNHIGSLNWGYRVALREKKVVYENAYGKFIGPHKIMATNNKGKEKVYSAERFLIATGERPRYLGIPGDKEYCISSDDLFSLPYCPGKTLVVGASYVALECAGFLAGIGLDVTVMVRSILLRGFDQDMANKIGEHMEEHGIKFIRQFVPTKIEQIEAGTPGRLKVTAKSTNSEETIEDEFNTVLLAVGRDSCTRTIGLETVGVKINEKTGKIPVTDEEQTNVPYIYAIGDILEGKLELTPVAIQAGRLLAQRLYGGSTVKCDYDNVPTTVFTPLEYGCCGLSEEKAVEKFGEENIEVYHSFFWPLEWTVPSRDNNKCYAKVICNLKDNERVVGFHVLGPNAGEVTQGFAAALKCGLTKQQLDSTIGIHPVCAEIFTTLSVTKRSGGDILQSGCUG
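Rat TrxR1 (90 nM in the dispensed reagent) was pre-reduced with 400 uM NADPH for 5 min at room temperature, then incubated with compound for 15 min. After 400 uM selenite was added, NADPH fluorescence (Ex 340/Em 450 nm) was followed for 8 min.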
TrxR1 substrate = is turned over as a substrate by rat TrxR1. O89049. purified TrxR1 substrate turnover, NADPH consumption readout. Potency, µM (highest dose often 114 µM). 390,000 tested, 0.01% active. AID 588456; also: nearly all actives have a fitted effect of over 50% in size
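Rat TrxR1, dispensed at 90 nM, was prereduced with 400 uM NADPH (final) for 5 min at ~22 deg C, then incubated with compound 15 min before 400 uM selenite. A first-read NADPH fluorescence drop versus no-compound background flagged substrates.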
Hits are given with their value; n = inactive; u = inconclusive; x = no result shown; [ ] = dose if it differs, or a comment. Sampled rows, rich in hits. Any-hit rate of the full collection: about 1.4%. Unless noted, calls follow the shape of the dose curve; as a rule, active = well fitted curve in the direction sought with a large enough effect; inconclusive = small, poorly fitted or top-dose-only effect, or another doubt; inactive = no such curve, though single readings can be large; an effect the other way counts as inactive or inconclusive.

SMILES	pAkt inh	A-T KAP1 phos	Pin1 inhibitor	N370S GC	rTrxR1 inhibitor	TrxR1 substrate
OCCNCCOc1ccccc1F	-107%	n	n	n	n	n
COC(=O)Nc1ccc(Cl)c(Cl)c1	x	x	x	n	x	x
CCOC(=O)c1ccc(COC(=O)CCc2nc3ccccc3[nH]c2=O)o1	-103%	n	n	n	n	n
COc1ccc2nc(Cl)cc(Cl)c2c1	n	n	n	n	n	n
COc1ccc(C2=NO[C@@H]3C(=O)N(c4cccc(C)c4C)C(=O)[C@H]23)cc1OC	n	n	n	n	n	n
O=C(/C=C/c1ccco1)Nc1ccc(Oc2ccc(Cl)cc2)cc1	-108%	n	n	x	n	n
CCCCn1c2ccccc2c2nnc(SCC(=O)Nc3ccc(NC(C)=O)cc3)nc21	x	x	u	x	n	n
C=CCN1C(=O)N/C(=C/c2ccc(N3CCOCC3)o2)C1=O	x	n	x	n	x	x
CCOc1ccc(N2C(=O)CC(Sc3n[nH]c(-c4ccccc4)n3)C2=O)cc1 (stereo not given)	n	n[11.5 µM]	n	n	6.31µM	n
O=C(NCCCN1CCOCC1)c1cc(-c2cccs2)on1	n	n	n	n	16µM	n
Cc1ccc(C(=O)N2CCC(c3c[nH]c4ccccc34)(c3c[nH]c4ccccc34)CC2)cc1	x	x	n	x	n	n
O=C(O)c1cc(O)c2c(c1)[C@@H]([C@H]1c3cc(C(=O)O)cc(O)c3C(=O)c3c(O[C@@H]4O[C@H](CO)[C@@H](O)[C@H](O)[C@H]4O)cccc31)c1cccc(O[C@@H]3O[C@H](CO)[C@@H](O)[C@H](O)[C@H]3O)c1C2=O	n	n	2.51µM	x	u	n
Cc1cc(C)cc(-n2c(SCC(=O)NC3CCCCC3)nc3c([nH]c4ccccc43)c2=O)c1	x	x	n	x	n	n
COc1ccc(C)cc1NC(=O)CSc1nnc(COc2ccccc2)n1Cc1ccco1	-98%	n	n	n	n	n
N#C/C(=C\c1cc(Cl)cc(Cl)c1O)C(=O)NC1CCCCC1	n	n	u	n	79µM	n
COc1ccc(OC)c(NC(=O)Cn2c(CCC(=O)O)ccc2-c2ccccc2)c1	n	n	n	n	n	n
Cc1nn(C)c(C)c1S(=O)(=O)N1CCCC(C(=O)N2CCN(c3ccc(Cl)cc3)CC2)C1 (stereo not given)	-107%	x	n	n	n	n
CC(=O)c1cccc(-n2c(CCC(=O)O)ccc2-c2ccccc2)c1	n	n	n	n	50µM	n
COc1cccc2c1NC(C(=O)O)C1CC=CC21 (stereo not given)	n	n	x	n	13µM	n
CCCN(CC(=O)Nc1ccccc1C)C(=O)c1ccc(-c2ccc([N+](=O)[O-])cc2)o1	n	n	n	x	3.55µM	n
Cc1cccc(NC(=S)NCC23C=CC(O2)C2C(=O)N(c4ccc(Cl)cc4)C(=O)C23)c1 (stereo not given)	n	n	n	n	7.9µM	n
C/C=C1\COC(C(=O)NCCN2CCCC2)(C(F)(F)F)C=C1C=C1CCCCC1 (stereo not given)	n	x	n	n	n	n
CN(C)c1ccc(/C=C/c2c3c(nc4ccccc24)CCCC3)cc1	x	x	x	x	n	n
CCCN(CC(=O)Nc1ccccc1C)C(=O)COC(=O)CSc1ccc([N+](=O)[O-])cc1	n	n	n	n	n	n
O=S1(=O)N=C(Sc2cccc3cccnc23)c2ccccc21	x	x	n	x	x	x
SMILES	pAkt inh	A-T KAP1 phos	Pin1 inhibitor	N370S GC	rTrxR1 inhibitor	TrxR1 substrate
Cc1cc2c(s1)c1cnn(Cc3c(C)cc(F)cc3C)c(=O)c1n2C	x	x	n	x	x	x
CCOc1ccccc1C(=O)N1CCC(c2nc3ccccc3o2)CC1	x	x	n	x	n	n
COc1cc(/C=N/Nc2nc(=O)[nH]nc2C)ccc1O	n	n	n	n	n	n
COc1ccc(/C=N/NC(=O)CNC(=O)/C=C/c2ccco2)cc1OC	n	n	u	n	31.6µM	n
Clc1ccccc1Cn1nnc(-c2ccccc2)n1	n	22µM	n	u	n	n
CC(C)(C)n1ncc2c(=O)n(Cc3cccc(Oc4ccccc4)c3)cnc21	x	x	x	x	n	n
O=C1/C(=C/c2ccc(N3CCOCC3)o2)SC(=Nc2ccccc2)N1CCc1c[nH]c2ccccc12	n	u	u	n	10µM	n
C=C(c1ccc2ccccc2n1)c1cccs1	x	x	x	x	n	n
Cc1ccc2oc(-c3ccc(C)c(NC(=O)/C=C/c4ccc(Cl)cc4)c3)nc2c1	x	x	n	x	n	n[11.4 µM]
